MPTP inh – permeability transition pore inhibition | isolated mouse mitochondria, Ca2+ swelling absorbance, 30 min | inhibition, % at 10 µM | 360,000 tested, 1.4% active | AID 602449;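 active = inhibition of 50% or more, scaled per plate between neutral and stimulator controls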
tim10-1 inh – growth inhibitors of tim10-1 mutant yeast; S. cerevisiae tim10-1 ts strain growth, BacTiter-Glo, 24 h; inhibition, % at 20 µM; 330,000 tested, 2.2% active;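 active = inhibition of at least 40%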;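 note: mutant grown at 25 °C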
TIM10 inh – growth inhibitors of TIM10 yeast strain. S. cerevisiae TIM10 strain growth, BacTiter-Glo luminescence, 24 h. inhibition, % at 10 µM. 330,000 tested, 1.4% active;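 active = inhibition of 40% or more at the single tested concentration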;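 note: wild-type TIM10 isogenic control strain grown at permissive 25 °C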
tim23-1 inh – inhibits growth of tim23-1 mutant yeast | inhibition, % at 20 µM | AID 463212 | S. cerevisiae tim23-1 growth, BacTiter-Glo luminescence, 24 h | 330,000 tested, 1.3% active;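 active = growth inhibition of the mutant yeast at or above 50%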;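 note: temperature-sensitive mutant grown at 25 °C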
Mdm2-MdmX inh – disrupts the human Mdm2-MdmX interaction | inhibition, % at 8 µM | SaOS-2 split-luciferase Mdm2/MdmX complementation, luminescence | AID 485346 | O15151+Q00987 | 330,000 tested, 3% active;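 active = inhibition of at least 50% at 8 µM in the primary screen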
Target sequence (O15151 whole entry, looked up): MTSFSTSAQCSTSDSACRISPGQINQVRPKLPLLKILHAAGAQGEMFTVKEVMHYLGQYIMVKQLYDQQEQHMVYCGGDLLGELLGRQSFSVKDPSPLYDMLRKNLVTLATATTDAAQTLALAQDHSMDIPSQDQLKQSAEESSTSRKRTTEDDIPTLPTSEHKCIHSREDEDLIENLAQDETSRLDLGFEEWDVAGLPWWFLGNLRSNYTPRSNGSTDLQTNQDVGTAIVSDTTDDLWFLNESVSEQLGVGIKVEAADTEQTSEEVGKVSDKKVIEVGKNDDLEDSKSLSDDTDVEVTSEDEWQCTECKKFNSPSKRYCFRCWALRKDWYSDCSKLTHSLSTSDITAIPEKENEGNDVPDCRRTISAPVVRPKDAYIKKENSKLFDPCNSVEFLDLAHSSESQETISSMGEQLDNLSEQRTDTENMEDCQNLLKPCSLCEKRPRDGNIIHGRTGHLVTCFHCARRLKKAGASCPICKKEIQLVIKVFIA
Target sequence (Q00987 whole entry, looked up): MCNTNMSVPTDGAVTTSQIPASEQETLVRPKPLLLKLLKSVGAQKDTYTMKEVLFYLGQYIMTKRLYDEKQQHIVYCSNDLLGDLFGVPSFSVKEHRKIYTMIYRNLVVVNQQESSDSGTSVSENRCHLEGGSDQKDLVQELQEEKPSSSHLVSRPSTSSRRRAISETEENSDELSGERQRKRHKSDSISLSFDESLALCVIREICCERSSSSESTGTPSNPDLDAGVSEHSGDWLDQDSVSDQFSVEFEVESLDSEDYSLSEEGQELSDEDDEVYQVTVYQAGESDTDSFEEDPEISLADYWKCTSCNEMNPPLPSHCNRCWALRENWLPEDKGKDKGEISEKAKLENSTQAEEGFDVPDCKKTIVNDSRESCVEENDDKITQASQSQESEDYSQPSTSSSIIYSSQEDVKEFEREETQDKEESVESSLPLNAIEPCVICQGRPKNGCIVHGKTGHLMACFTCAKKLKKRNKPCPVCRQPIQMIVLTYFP
Mdm2 MdmX conf – confirmation of human Mdm2/MdmX interaction inhibitors; shares compounds with Mdm2-MdmX inh; Mdm2-MdmX binding, luminescent assay; inhibition, % at 8 µM; 10,000 tested, 55% active; in the data active = inhibition above about 40%
Full FLuc ctr – full-length luciferase inhibition in Mdm2/MdmX counter-screen; shares compounds with Mdm2-MdmX inh; SaOS-2 full-length luciferase counterscreen, luminescence; inhibition, % at 8 µM; 6,200 tested, 77% active; AID 504607;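 active = mean inhibition at 8 µM reaching about 37%, which flags the compound as non-specific, limit read from the data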;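 note: p53-null SaOS-2 cells with luciferase driven by a doxycycline-inducible promoter; compound on cells about two nights before reading with doxycycline added after day one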
MPTP counter – mitochondrial membrane potential, counter-screen; inhibition, % at 10 µM; shares compounds with MPTP inh; isolated mitochondria, Rhodamine 123 fluorescence; 5,000 tested, 78% active; AID 624504; in the data active = inhibition above about 22%
MPTP abs DR – dose response confirmation of mitochondrial permeability transition pore inhibitors. shares compounds with MPTP inh. IC50, µM. AID 651561. 780 tested, 58% active. isolated mitochondria swelling, absorbance; in the data active = IC50 below about 20 µM
MPTP counter DR – MPTP inhibitor counter-screen activity, dose response | shares compounds with MPTP inh | isolated mitochondria counterscreen, fluorescence read-out | IC50, µM | 780 tested, 49% active; in the data active = IC50 below about 80 µM
Large screens that a line does not name were inactive (follow-up assays come after a bar, where shown). Compounds with a hit are over-represented: about 6.3% of the library has one in this group of screens.

Cc1cc(N2CCN(c3ccccc3)CC2)nc(NCc2ccccc2)n1	MPTP inh 65, Mdm2-MdmX inh 76 | Mdm2 MdmX conf inactive | MPTP counter 21
Cc1ccccc1CNC(=O)c1csc([C@@H]2C[C@H](O)[C@@H](CO)O2)n1	none (no result: tim10-1 inh, TIM10 inh, tim23-1 inh, Mdm2-MdmX inh)
OC[C@@H]1CN(Cc2ccc3c(c2)OCO3)C[C@H](n2cnc3c(NC4CCCC4)ncnc32)O1	none (no result: tim10-1 inh, TIM10 inh, tim23-1 inh, Mdm2-MdmX inh)
Cc1ccc(N2C(=O)C3C4C=CC(CNC(=S)Nc5ccc(Cl)cc5)(O4)C3C2=O)cc1 (configuration not stated)	none
COCCNC(=S)N(C)[C@H]1C[C@H]2c3cc(N4CCN(C)CC4)ccc3CCN2C(=O)[C@H]1[C@H](C)O	none (no result: tim10-1 inh, TIM10 inh, tim23-1 inh, Mdm2-MdmX inh)
Cc1ccc(S(=O)(=O)C(C#N)c2nc3ccccc3nc2N2CCC(C)CC2)cc1 (configuration not stated)	none (no result: tim10-1 inh, TIM10 inh, tim23-1 inh, Mdm2-MdmX inh)
N#C/C(=C\c1ccc(-c2ccc(F)cc2)o1)C(=O)Nc1nc(-c2cccs2)cs1	Mdm2-MdmX inh 71.0 | Mdm2 MdmX conf inactive
Cc1nc(NC(=O)c2ccco2)sc1-c1csc(Nc2ccc(Cl)cc2Cl)n1	none
CCn1c(CSc2nc3ccccc3n2C)nc2ccccc21	none
COc1cc(/C=N\Nc2nc3ccccc3[nH]2)cc(OC)c1OC	none
COCCN(C(=O)COC(=O)c1ccc2c(c1)OCO2)c1c(N)n(Cc2ccccc2)c(=O)[nH]c1=O	none (no result: tim10-1 inh, TIM10 inh, tim23-1 inh, Mdm2-MdmX inh)
O=C(Nc1cccc(-c2nc3ccccc3s2)c1)c1ccc2c(c1)OCO2	none
Clc1cccc(OCCN2CCN(CCOc3cccc(Cl)c3)CC2)c1	Mdm2-MdmX inh 68.9 | Mdm2 MdmX conf inactive
COc1ccccc1NC(=O)/C=C/c1cc([N+](=O)[O-])ccc1OC(F)F	none
C=C(C)C1CC=C(CN2CCC(O)CC2)CC1 (configuration not stated)	none
O=C(Nc1ccc([N+](=O)[O-])cc1)Nc1ccc(Cl)cc1F	MPTP inh 100, Mdm2-MdmX inh 87 | Mdm2 MdmX conf 91 | Full FLuc ctr 73 | MPTP counter 101
O=C1NC[C@@H](CCCCN2C[C@H](Cc3ccccc3)N(CC3CCCCC3)C(=O)C2=O)N(Cc2ccccc2)C1=O	none (no result: tim10-1 inh, TIM10 inh, tim23-1 inh, Mdm2-MdmX inh)
CCCNC(=S)N1CCN(c2nc(-c3cccc(OC)c3)cs2)CC1	none
CN1CCN([C@@H]2CS(=O)(=O)N[C@H]2COCc2ccccc2)CC1	none (no result: tim10-1 inh, TIM10 inh, tim23-1 inh, Mdm2-MdmX inh)
CCOC(=O)C1=C(c2ccccc2)N=c2s/c(=C\c3cccc(O)c3)c(=O)n2C1c1cccs1 (configuration not stated)	Mdm2-MdmX inh 77.7 | Mdm2 MdmX conf inactive
c1cncc(C2Nc3ccccc3-c3nc4ccccc4n32)c1 (configuration not stated)	MPTP inh 59, Mdm2-MdmX inh 53 | Mdm2 MdmX conf 52 | Full FLuc ctr 64 | MPTP counter 88
Cc1ccc(S(=O)(=O)NCc2ccccc2)cc1C(=O)N1CCN(S(=O)(=O)c2ccccc2F)CC1	none (no result: tim10-1 inh, TIM10 inh, tim23-1 inh, Mdm2-MdmX inh)
Cc1cc(OC(F)F)ccc1NC(=O)Nc1ccc([N+](=O)[O-])cc1	MPTP inh 99, Mdm2-MdmX inh 96 | Mdm2 MdmX conf 86 | Full FLuc ctr 47 | MPTP counter 86
Cc1ccc(CSc2nccc(-c3c(C)nc4ccccn34)n2)cc1	MPTP inh 61, Mdm2-MdmX inh 66 | Mdm2 MdmX conf 46 | Full FLuc ctr 53 | MPTP counter inactive | MPTP abs DR inactive | MPTP counter DR inactive
O=C(Nc1ccc(Cl)cc1)Nc1csc([N+](=O)[O-])c1	MPTP inh 79, Mdm2-MdmX inh 94 | Mdm2 MdmX conf 76 | Full FLuc ctr inactive | MPTP counter 78
O=Cc1cn[nH]c1-c1ccccc1	none
CCC(=O)c1ccc2c(c1)N(CCCN(C)C)c1ccccc1S2	MPTP inh 72, Mdm2-MdmX inh 55 | Mdm2 MdmX conf inactive | MPTP counter inactive
CC1(C(=O)Nc2ccccc2)CCN1C(=O)C1(c2ccccc2)CC1 (configuration not stated)	none (no result: tim10-1 inh, TIM10 inh, tim23-1 inh, Mdm2-MdmX inh)
N/C(=N\OC(=O)CCC(=O)O)c1ncc(C(F)(F)F)cc1Cl	none
C=CCn1c(C)cc(C2=NNC(=NC(C)(C)C)SC2)c1C	MPTP inh 101, Mdm2-MdmX inh 88 | Mdm2 MdmX conf 93 | Full FLuc ctr 80 | MPTP counter 76
COc1cc2ncnc(NCc3ccco3)c2cc1OC	none
CCOC(=O)[C@]12CCC=C1N(Cc1ccc(Cl)cc1Cl)C(=O)[C@H](CC(=O)N1CCSCC1)C2	none (no result: tim10-1 inh, TIM10 inh, tim23-1 inh, Mdm2-MdmX inh)
CC1(C)CC(N=Cc2c(O)n(Cc3ccc4c(c3)OCO4)c(=O)c3ccccc23)CC(C)(C)N1	MPTP inh 53, Mdm2-MdmX inh 93 | Mdm2 MdmX conf inactive | Full FLuc ctr 69 | MPTP counter inactive | MPTP abs DR 4.9 | MPTP counter DR inactive
O=C(Nc1cccc(C(F)(F)F)c1)Nc1ccc(N2CCCC2)c(S(=O)(=O)Nc2ccccc2Cl)c1	MPTP inh 94, Mdm2-MdmX inh 99 | Mdm2 MdmX conf 97 | Full FLuc ctr 57 | MPTP counter 41
Clc1ccc(C(c2ccccc2)N2CCNCC2)cc1 (configuration not stated)	MPTP inh 80, Mdm2-MdmX inh 62 | Mdm2 MdmX conf 47 | Full FLuc ctr 76 | MPTP counter inactive | MPTP abs DR 6.7 | MPTP counter DR inactive
CCOC(=O)c1c(NC(=O)C2C3C=CC(C3)C2C(=O)O)sc2c1CCC(C)C2 (configuration not stated)	none
CCOc1ccc(CCN2C(=O)C(=O)N([C@@H](CC(C)C)CN3CCC[C@@H]3CN3C(=O)C(=O)NC[C@@H]3CC(C)C)C[C@@H]2Cc2ccccc2)cc1	none (no result: tim10-1 inh, TIM10 inh, tim23-1 inh, Mdm2-MdmX inh)
CCN1CCN(c2cc(C)c3cc(NC(=O)c4ccc5c(c4)OCO5)ccc3n2)CC1	Mdm2-MdmX inh 71 | Mdm2 MdmX conf 50 | Full FLuc ctr 84
Cc1ccc(Cl)cc1N1CCN(C(=O)c2cc3c(=O)[nH]c4ccccc4c3n2C)CC1	MPTP inh 57, Mdm2-MdmX inh 71 | Mdm2 MdmX conf 91 | Full FLuc ctr 79 | MPTP counter inactive | MPTP abs DR inactive | MPTP counter DR inactive
Cc1csc(NC(=O)CSc2nnc(-c3ccoc3C)o2)n1	none
Cc1cc(NC(=O)CCCN2C(=O)/C(=C/c3ccccc3Cl)SC2=S)no1	Mdm2-MdmX inh 68 | Mdm2 MdmX conf 43 | Full FLuc ctr 58

Screening data deposited in PubChem by Sanford-Burnham Center for Chemical Genomics.
